These results are taken from the supplement of paper PMC6555819.

In this assay the test system is VDR:RXRa (NR concentration 270 nM, RXRa partner concentration 90 nM). The assay can be described thus: PBM binding z-score (relative to random genomic background probes); higher = stronger binding; sequences stand for … in GC…GCGATTGACAGCGTAGAATGAAGG
The procedure:
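Protein-binding microarray (Agilent 4x180K custom design, double-stranded 60-nt probes: 5' GC cap, 34-nt variable region, 24-nt constant primer region; full probe sequence given). Purified or IVT nuclear receptor:RXRα heterodimers (3:1 NR:RXRα, mostly 270:90 nM) or homodimers were incubated for 1 h in PBS with 2% milk and no ligand, then detected with Alexa488 antibodies. Fluorescence from o1-orientation probes (~5 replicates averaged) was converted to z-scores against 500 random hg19 background probes. Variable regions are seed direct-repeat (DR0–DR5) sites, all their single-nucleotide variants and half-site ablations.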
With CGTACTGGGCCATCAGGTCATTGATATCAACGTT, the PBM binding z-score stood at 1.97.

The sequence TAGCCTAGGTCAGATCGGGCCAGTATACGCTATA displayed a PBM binding z-score of 0.518. Regarding GATACAGGGTCAGATAGAGGCCAGAGTATGGAAA, the PBM binding z-score worked out at 3.49. The sequence ACTAGTTGGTCAGCTAAGGTCACACACAATTCGG returned a PBM binding z-score of 3.99.

CGAGCTAGGTCAGAACAGGACAGTGAAGGATGAT: the PBM binding z-score stood at 0.446.

Consider ATACCAAGGTGATCGTGAGGTCTTTGATACTAAC, for which the PBM binding z-score came to 0.526.

In the case of CAAACTAGGTAAAGGTCAAAGTCGGTTTGTGCCA, the PBM binding z-score came to 5.38. On to CAAACTAGGTCAAGGTCAAAGCCGGTTTGTGCCA, for which the PBM binding z-score is 4.95. Regarding CTCGAAAGGGCGGTTGAGGTGAGTATACGGATAA, the PBM binding z-score was -0.045. On to TTACCAAGGTGAGCTGAGGTCGTTGGTCCAACTC, for which the PBM binding z-score was determined as 3.79.

The sequence CCTACTGGGTCATCAGGTCATTGATATCAACGTT yielded a PBM binding z-score of 4.24.

In turn, CGAACTAGGTCACAGAGGTCAAAGTCCGTGCGTA showed a PBM binding z-score of 8.3. Sequence GCTCGCAGGCCATTTGGGTCACTCAATGACGGGC came in with a PBM binding z-score of 0.783. Then ATCTCTAGTTAAGACTCAGTTCAGTGAAGAACGC, with 1.2; and TAGCCTAGGTCATGCGGACCAGTATAGTGTCGGC, with 1.99.

Take CCTCGGAGGACAACTGGAGGTCAGAGCTGCCAGA: the PBM binding z-score is 2.08. On to CGAACTAGGTCATTGACAGCACAGTGAATAGTAA, for which the PBM binding z-score came out at 2.15. For the sequence AGAATGAGGTTATCCGTAGATCAGGGAAGAAAGT, the PBM binding z-score amounted to 1.44.

Regarding GCGTCTGGGGCATCAGCAGGTTACCATAACTTAA, the PBM binding z-score is -0.165. The sequence CCTATTAGTTGAACATAAGGGCAACCGAAGCTCG returned a PBM binding z-score of 0.603.

As to CCGAGTAGGATATGGGGCATTCAGGCAACGGTGA, the PBM binding z-score was -0.284.

In turn, CGAACTAGGTCTTTGACAGGACAGTGAATAGTAA had a PBM binding z-score of -0.318. ATCGAAAGGTCGTGAGGTGAGTATCCAGAAAGGC registered a PBM binding z-score of 3.39. Turning to CCTACAGGGCCAAAAAGGTCATTGATGCCGATAA, the PBM binding z-score turned out to be 5.62. TCTATTAGTTGATTAGGGCGACCGAAACAGCGGA showed a PBM binding z-score of 0.776. Take AGAATGAGGTTATTAAGATCAGGGAGTTGCGGTC: the PBM binding z-score was 2.3. With GCTAGCAGGCCATTTAGGTCACTCAATGACGGGC, the PBM binding z-score was determined as 0.996. With TCGAGTAGGTTAGTCGGGTCATTCAGCCAACATA, the PBM binding z-score worked out at 4.88. Then ACAGACAGGTGAGTGAAGGGAACTCAGCTGGACG, with -0.408; and CCTCGGAGGACAACAGGAGGTTAGAGCTGCCAGA, with -0.265. As for TCTTGTAGATCAACAGGAGGTTAAGAAAGATCGA, the PBM binding z-score was found to be 0.453. As to AGAATGACGTTAAGATCAGGGAAACAGAATACAT, the PBM binding z-score is -0.215.

Sequence ATCGAAAGGTCGAGGTGAGTAAAGAGAAAGGGAA came in with a PBM binding z-score of 2.25. In turn, CCGACTGGGGCAAGGTTCCCATAACGCACAGCCA displayed a PBM binding z-score of -0.47. TCATATATGTAAAGGTGAAAGTCGAACGATATGA: the PBM binding z-score turned out to be 1.17. For CAAACTAGGTCAAGAGGACAAAGTCCGCTTCCCG, the PBM binding z-score turned out to be 1.98. AGAATGAGGTTATTAAGATTAGGGAATTGCGGTC gave a PBM binding z-score of 1.29. Regarding ATACCAAGGTGATCGTGAGGCCGTTGATACTAAC, the PBM binding z-score was 0.401.

On to GCTGCTTGGTCAACTGATGGTCAGCTAAAGCTCG, for which the PBM binding z-score is -0.687.

Take ATCGAAAGGTCGAGGTGAGAATAGAGAAAGGGAA: the PBM binding z-score worked out at 2.37.
